Screens deposited in PubChem BioAssay by National Center for Advancing Translational Sciences (NCATS).
In the library only some 7.3% were active in any assay of this set; here they are far more common.
Rab9 promoter act – activates the Rab9 promoter; Huh7 Rab9 promoter-luciferase reporter, luminescence, 24 h; Potency, µM (series often up to 9.22 µM), inactives show at the highest dose activation, negative = inhibition, usual class: activators; 2.8% of 320,000 active; note: % of control where 0% means no effect; nearly all actives have a fitted effect of over 60% in size
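Luciferase signal after 10 min detection reagent at ambient indicates Rab9 promoter upregulation; stably transfected Huh7 cells were treated 24 h with compound in DMSO at 37 °C, 5% CO2.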
FLuc counter – firefly luciferase modulation, counter-screen for miR-21 project | Potency, µM (doses to about 57.5 µM), inactives show at the top dose activity change, negative = inhibition, actives largely listed as inhibitors | AID 588342 | purified FLuc, Km substrates, luminescence inhibition | 6.9% of 360,000 active;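 note: plate controls were vehicle for no effect and reference inhibitor for full effect; nearly all actives have a fitted effect of over 55% in size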
Target sequence (P08659 whole entry, looked up): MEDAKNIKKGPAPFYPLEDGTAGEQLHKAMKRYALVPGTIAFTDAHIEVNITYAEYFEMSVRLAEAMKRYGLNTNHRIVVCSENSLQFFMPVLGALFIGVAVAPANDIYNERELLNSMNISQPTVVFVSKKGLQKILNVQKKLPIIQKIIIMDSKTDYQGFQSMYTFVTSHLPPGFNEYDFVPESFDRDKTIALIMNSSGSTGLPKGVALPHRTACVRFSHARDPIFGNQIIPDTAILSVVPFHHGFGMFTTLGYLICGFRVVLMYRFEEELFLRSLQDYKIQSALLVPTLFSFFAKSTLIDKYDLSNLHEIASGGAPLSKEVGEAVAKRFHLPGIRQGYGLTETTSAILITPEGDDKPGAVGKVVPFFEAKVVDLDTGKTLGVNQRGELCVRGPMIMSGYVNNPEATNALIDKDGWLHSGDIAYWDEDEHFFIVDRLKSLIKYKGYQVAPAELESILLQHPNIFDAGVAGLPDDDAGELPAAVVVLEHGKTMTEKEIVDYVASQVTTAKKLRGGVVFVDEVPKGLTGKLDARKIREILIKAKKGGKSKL
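Biochemical qHTS of compounds, final roughly 60 µM downward over six points, against 10 nM purified firefly luciferase using Km concentrations of substrates (10 uM D-luciferin, 10 uM ATP) in Tris acetate pH 7.5 buffer; luminescence output.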
NPC1 prom act – activators of NPC1 promoter; Huh7 NPC1 promoter luciferase reporter, 24 h; Potency, µM (highest dose often 9.22 µM), for inactives: at the highest dose activation, actives largely listed as activators; 2.4% of 320,000 active; note: % of control where 0% means no effect; nearly all actives have a fitted effect of over 60% in size
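Compounds in DMSO were transferred onto Huh7 NPC1-luciferase reporter cells pre-incubated 2 h; after 24 h at 37 °C, Amplite reagent was dispensed and luminescence recorded 10 min later.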
SMN2 splice up – SMN2 splice variant enhancement; Potency, µM (series often up to 46.1 µM), for the others: at the highest dose activity change, positive = activation, hits mostly activators; 2.8% of 210,000 active; AID 1458; HEK293 SMN2-luciferase splicing reporter, luminescence, 30-36 h; note: % of control where 0% means no effect; nearly all actives have a fitted effect of over 55% in size
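HEK293 cells carry an SMN2 […]–luciferase reporter in which exon 7 inclusion puts luciferase in frame. Cells were plated 10-12 h before compound addition, then incubated 30-36 h at 37C. ONE-Glo luminescence was read; sodium butyrate at 4.5 mM final served as control.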
Luc counter – blocks Kinase-Glo luciferase, a counter-screen artifact; Q27757; Kinase-Glo luciferase, ATP luminescence, 8 min; Potency, µM (series often up to 38.3 µM), for inactives: at the highest dose activity change, negative = inhibition, most hits filed as inhibitors; 0.28% of 200,000 active; AID 1379; note: % is set by controls: 0 for no effect and ±100 for the full control effect; nearly all actives have a fitted effect of over 60% in size
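Recombinant Kinase-Glo luciferase, 10 uM ATP (linear range), luciferin; imidazole pH 7.2 / KCl / MgCl2 / Tween / BSA buffer; 8 min RT; luminescence.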
ELG1 genotoxic – induces genotoxicity in HEK293T cells with luciferase-tagged ELG1. HEK293T ELG1-luciferase reporter, luminescence, 16 h. Potency, µM (doses to about 46 µM), for the others: at the top dose activity change, positive = activation, usual class: activators. 1.3% of 330,000 active; note: % of control where 0% means no effect; nearly all actives have a fitted effect of over 60% in size
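Genotoxic stress is detected as increased luminescence from luciferase-tagged ELG1 in HEK293T cells, measured with ONE-Glo after a 16 hr treatment at 37 °C.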
The depositor's hits bear a star; ? = inconclusive; · = no result given; [ ] = another dose, or the depositor's remark. Calls come from the whole dose curve; as a rule, active = well fitted curve in the direction sought with a large enough effect; inconclusive = small, poorly fitted or top-dose-only effect, or another doubt; inactive = no such curve, though single readings can be large; an effect the other way counts as inactive or inconclusive. Potency is the fitted concentration of half-maximal effect.

SMILES | Rab9 promoter act | FLuc counter | NPC1 prom act | SMN2 splice up | Luc counter | ELG1 genotoxic
COc1nc(-c2ccccc2)ccc1-c1noc(-c2ccccc2F)n1 | ? | 5.4µM* | ? | 29% | -3% | ?
COC(=O)c1ccc(COc2ccccc2/C=C(\C#N)C(=O)Nc2ccc(C)cc2)cc1 | 2.8µM* | 8.5µM* | ? | -41% | -2% | 21µM*
COc1ccc(/C=C/C(=O)c2ccc3c(c2)OCCO3)cc1[N+](=O)[O-] | -5% | 6.7µM* | 2% | 1% | -9% | 0%
COc1ccc(NC(=O)NC2CCCc3ccccc32)cc1 (stereo not given) | 10% | -3% | 9% | · | · | 1%
CC(C)Sc1nc(SCC(=O)O)c2c3c(sc2n1)COC(C)(C)C3 | ? | 13µM* | ? | · | · | ?
COc1ccccc1N1CCN(C(=O)CSc2nc(-c3ccc(C(C)C)cc3)no2)CC1 | · | 2.1µM* | · | · | · | ·
CCOC(=O)c1c(NC(=O)c2cc3ccccc3c(=O)o2)sc2c1CCC(C)C2 (stereo not given) | · | 3% | · | · | · | ·
Cc1ccc(C(=O)Nc2ccc3ncccc3c2)cc1 | 0.1µM* | 0.11µM* | ? | · | · | ?
COCCCNC(=O)c1sc2nc(C)c(C(=O)Nc3ccc(C)cc3C)c(-c3ccc(Br)cc3)c2c1N | · | -12% | · | -9% | · | ·
Cc1cccc(C(=O)Nc2cccc3cccnc23)c1 | 3.2µM* | 21µM* | 4µM* | · | · | 14%
CCOC(=O)c1ccc(-c2ccc(/C=N/NC(=O)CN(c3ccccc3Cl)S(C)(=O)=O)o2)cc1 | ? | ? | ? | 11µM* | -1% | -6%
CCOc1cc(-c2nnc(SCC(=O)NCc3ccccc3)nc2-c2ccc(OC)c(OCC)c2)ccc1OC | · | -6% | · | · | · | ·
O=C(/C=C/c1ccccc1Cl)c1ccc[nH]1 | 27% | 7.6µM* | 10% | 19% | -11% | ?
Cc1cc(NC(=O)c2ccc(NC(=O)C(C)C)cc2)no1 | ? | ? | 14% | 6% | 0% | ?
NNC(=O)c1ccc2ccccc2n1 | 1% | -5% | 1% | 13% | 1% | 1%
COc1ccc(/C=C/c2ccc3cccc(O)c3n2)c(OC)c1OC | 2.5µM* | 4.8µM* | 3.2µM* | · | · | 23µM*
Cc1cccc2nc(COc3ccc4ccccc4c3Br)cn12 | 3.2µM* | 2.4µM* | 3.5µM* | · | · | ?
COc1ccc(C2CC2/C(=N/O)c2ccccn2)cc1 (stereo not given) | ? | ? | 14% | 12% | -5% | 4%
CN(C)c1ncc2nc(-c3ccc(F)cc3)c(=O)n(CCC#N)c2n1 | · | · | · | 7% | -2% | ·
Cc1nn2c(COc3ccc(NC(=O)C(C)C)cc3)nnc2c2ccccc12 | 1% | -11% | -2% | -23% | -1% | ?
NC(=O)[C@H]1CC2(CC(c3cccc(NC(=O)COc4ccc(Cl)cc4)c3)=NO2)CN1C(=O)C(c1ccccc1)c1ccccc1 (stereo not given in full) | -15% | ? | -8% | · | · | -9%
Cc1ccc(NC(=O)C(=O)NCC(c2ccc3c(c2)OCO3)N2CCOCC2)cc1C (stereo not given) | · | 1% | · | · | · | ·
N#Cc1ccccc1-c1cncnc1NCc1cccnc1 | · | · | · | 2% | -4% | ·
Cc1ccc(Nc2nc3nonc3[nH]c2=O)cc1C | 26% | 12µM* | 18% | 13% | -2% | 7%
Cc1cc(=O)[nH]c(N/N=C/c2cn(CCC#N)nc2-c2ccccc2)n1 | -1% | 19µM* | -1% | 18% | -3% | 4%
SMILES | Rab9 promoter act | FLuc counter | NPC1 prom act | SMN2 splice up | Luc counter | ELG1 genotoxic
Fc1ccc(CSc2nnc(-c3ccco3)o2)cc1 | ? | ? | ? | · | · | 15%
Cc1[nH][nH]c(=O)c1C(c1ccc(-c2cccc(C(=O)O)c2)o1)c1c(C)[nH][nH]c1=O | ? | 15µM* | 20% | · | -2% | 14%
COc1cc(O)c2c(=O)cc(-c3ccccc3)oc2c1 | 27% | ? | ? | · | -2% | ?
CCOC(=O)c1cc(C(=O)Nc2cccc(C)c2)nn1C | 1.4µM* | 4.8µM* | 1.6µM* | 13µM* | -23% | ?
S=c1nc(-c2ccccc2)c(-c2ccccc2)n[nH]1 | -1%[1.84 µM] | -3% | -7% | · | · | -4%
COc1ccc(NC(=O)C2CCC(CNS(=O)(=O)c3ccc(Br)s3)CC2)c(OC)c1 (stereo not given) | · | -14% | · | -24% | · | ·
COc1ccc(-c2nnc(SCC(=O)Oc3cc(C)ccc3C)o2)cc1 | · | 0% | · | · | · | ·
CCN=c1scc(-c2ccccc2)n1/N=C/c1ccccn1 | 0.56µM* | 0.6µM* | 0.35µM* | 14µM* | -5% | ?
Cc1[nH][nH]c(=O)c1C(c1ccc(-c2cccc(Cl)c2)o1)c1c(C)[nH][nH]c1=O | -2% | -20% | -2% | · | · | -2%
Cc1noc(C)c1S(=O)(=O)NCCc1csc2nc(-c3ccc(Cl)cc3)nn12 | · | -2% | · | · | · | ·
C/C(=N\NC(=O)c1cc(C(C)C)[nH]n1)c1ccco1 | 2.5µM* | 12µM* | 4µM* | 2.8µM* | 8.9µM* | ?
Brc1ccc(-c2nnc(-c3cccc(Br)c3)o2)cc1 | -34% | 9.5µM* | 3.2µM* | 23% | -4% | 19%
Cn1nnnc1SCCCNCc1cc(Cl)ccc1OCc1ccc(F)cc1 | · | 5% | · | · | · | ·
CCOc1ccccc1C1CC(=O)Nc2c1c(=O)n(C)c1ncnn21 (stereo not given) | · | -6% | · | 1% | · | ·
CCN1CCN(c2ccc(NC(=O)c3ccc4c(c3)OCO4)cc2)CC1 | ? | 17µM* | ? | 16µM* | 2% | 9.2µM*
CC1SCC(NC(=O)c2cccc(Cl)c2)CS1 (stereo not given) | 1% | -8% | 5% | · | · | 2%
Cc1ccc(-c2nc(-c3cccnc3)no2)c(C)c1 | 1.8µM* | ? | 2µM* | 16µM* | -1% | 5.2µM*
O=[N+]([O-])c1ccc(N2CCOCC2)cc1O | 1% | -2% | -2% | · | · | 0%
CSc1ccccc1NC(=O)c1cc(CC(C)C)on1 | ? | ? | ? | ? | -3% | 21µM*
O=C(CSc1nnc2[nH]c(=O)cc(-c3ccccc3)n12)Nc1ccc(F)cc1F | · | 1.9µM* | · | · | · | ·
C=CCn1c(SCC(=O)NC2CCS(=O)(=O)C2)nnc1-c1ccc(Cl)cc1 (stereo not given) | -3% | -2% | 1% | · | · | -5%
COc1ccc(-n2ncc3c(N4CCC(C(N)=O)CC4)ncnc32)cc1 | 2.8µM* | 15µM* | 3.5µM* | 0% | 0% | 0%
C=CCn1c(SCC(=O)Nc2ccc(-c3nc4ccc(C)cc4s3)cc2)nnc1-c1ccncc1 | ? | ? | ? | 7.1µM* | 3% | ?
O=C(NCCNC(=O)c1ccccn1)c1ccc(Cl)cc1 | 6% | 1% | 6% | · | · | -3%
